# Assay results as given in PubChem BioAssay AID2252 (Southern Research Specialized Biocontainment Screening …, 2010).
# About 1,500 (65%) of roughly 2,300 compounds were called active. How the calls were made is not given here. So high a share suggests a set chosen from earlier hits. Only a sample is shown.
# Assay: PubChem AID 2252;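 further: 100% = mean of untreated cell control wells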
# Conditions: THP-1 viability, CellTiter-Glo luminescence, 72 h; min viability: minimum viability across concentrations, stronger effect = lower value, concentration not given here; series mostly up to 50 µM; viability: at the top concentration
Structure (SMILES),viability,min viability [%]
O=C(c1cccs1)N1CCN(S(=O)(=O)c2ccccc2)CC1,93.3% (inactive),
COc1ccc(Cl)cc1NC(=O)c1cc(-c2ccccc2)on1,92% (inactive),
C#CCOCCOCCOCCNc1nc(N2CCN(C(=O)[C@H](CCCCN)n3cc([C@@H](N)CC(C)C)nn3)CC2)nc(N2CCN(C(=O)[C@H](Cc3cc4ccccc4[nH]3)n3cc([C@@H](N)Cc4ccc(O)cc4)nn3)CC2)n1,98.8% (inactive),
CO[C@@]1(NC(=O)C2SC(=C(C(N)=O)C(=O)O)S2)C(=O)N2C(C(=O)O)=C(CSc3nnnn3C)CS[C@@H]21 (stereo not given in full),84.2% (inactive),
CC1=NOC(=O)/C1=C/c1ccc(O)cc1,94.8% (inactive),
Fc1ccccc1CCNCc1ccccc1,84.2% (inactive),
CCn1cc(C(=O)O)c(=O)c2cc(F)c(N3CCN(C(=O)Nc4ccccc4)CC3)cc21,82.1% (inactive),
COc1ccc(Cl)cc1S(=O)(=O)N1CCN(C(=O)c2ccco2)CC1,94% (inactive),
C#CCOCCOCCOCCNc1nc(N2CCN(C(=O)[C@H](Cc3ccc(O)cc3)n3cc([C@@H](N)CC(C)C)nn3)CC2)nc(N2CCN(C(=O)[C@H](Cc3ccc(O)cc3)n3cc([C@@H](N)CC(C)C)nn3)CC2)n1,102% (inactive),
O=C(O)c1ccc(CSc2nnnn2C2CCCCC2)cc1,99.2% (inactive),
COC(=O)c1ccc(NC(=O)c2ccccc2N(C)S(=O)(=O)c2ccccc2)cc1,80.3% (inactive),
CCOC(=O)c1sc(N)c(C(=O)OC)c1C,83.4% (inactive),
COc1cc(OC)nc(NC(=O)C(C)C)n1,93.5% (inactive),
C[C@]1(OC(=O)/C=C/c2ccccc2)C[C@@H](O)[C@]2(O)C=CO[C@@H](O[C@@H]3O[C@H](CO)[C@@H](O)[C@H](O)[C@H]3O)[C@@H]21,87.5% (inactive),
O=[N+]([O-])c1ccc(CN2CCSCC2)cc1,98.1% (inactive),
NC(=O)c1cc(S(=O)(=O)Nc2cccc(F)c2)co1,99.6% (inactive),
O=C(N/N=C/c1ccc(F)c(F)c1)c1cc2c(s1)-c1ccccc1CC2,97.7% (inactive),
O=C(COc1ccc(Cl)cc1)N1CCN(C2CCCC2)CC1,110% (inactive),92.7
O=C(/C=C/c1ccccc1)OCc1cnc(Cl)s1,98.5% (inactive),
CCOC(=O)c1cccc(NC(=O)C2CCC(CNc3c(N4CCOCC4)c(=O)c3=O)CC2)c1 (stereo not given),91.6% (inactive),

Structure (SMILES),viability,min viability [%]
Cc1cc(C(=O)Nc2cccnc2)on1,101% (inactive),
O=c1c2ccccc2[nH]c2ccccc12,86.8% (inactive),
CCN1CCN(C(=O)c2cc3ccc(OC)cc3[nH]2)CC1,97.6% (inactive),
CC(C)(C)NC(=O)/C=C/c1ccc(C(F)(F)F)cc1,92.3% (inactive),
COc1cccc(CNc2nn[nH]n2)c1OC,106% (inactive),
Nc1ccc(S(=O)(=O)Nc2ccc(Cl)nn2)cc1,98.9% (inactive),
O=C(NC1(C(F)(F)F)C(=O)Nc2c1c(=O)[nH]c(=O)n2-c1ccccc1)c1ccncc1 (stereo not given),88.6% (inactive),
CC(C)C(NS(=O)(=O)c1cccc2nsnc12)C(=O)N1CCn2c1nc1ccccc12 (stereo not given),94.3% (inactive),
O=S(=O)(Nc1cccc(-c2cn3c(n2)SCC3)c1)c1ccc(F)cc1F,89.8% (inactive),
CCOc1ccc(N2CC(C(=O)OCC(=O)NCc3ccccc3)CC2=O)cc1 (stereo not given),103% [at 25 µM] (inactive),
O=C(NC(=S)Nc1c(F)cc(F)cc1Br)c1ccc2c(c1)OCCO2,94% (inactive),
CCOC(=O)/C=C1/N(C)c2ccccc2C1(C)C,97.1% (inactive),
CCCCOc1ccc(CN2CCC(O)CC2)cc1,95.6% (inactive),
CCO[C@H]1OC(C(=O)O)=C[C@@H](c2ccccc2)[C@@H]1CCCO,93.8% (inactive),
CCc1nc(SCC(=O)NCCc2ccccc2)c2c(=O)n(C)c(=O)n(C)c2n1,105% (inactive),
C/C(=C\C(=O)OCCCCCCCCC(=O)O)C[C@@H]1OC[C@H](C[C@@H]2O[C@H]2[C@@H](C)[C@H](C)O)[C@@H](O)[C@H]1O,96.7% (inactive),
Cc1cc(C)n2nc(S(=O)(=O)Nc3c(Cl)cccc3Cl)nc2n1,104% (inactive),
COc1cccc(OC)c1C(=O)Nc1ccc(N2CCN(S(C)(=O)=O)CC2)cc1,84.6% (inactive),
O=C(c1ccccc1F)N1C(=O)c2cccc3cccc1c23,91.2% (inactive),
CCc1cccc2c(C=C(C#N)C#N)cn(CC(=O)N3CCCCCC3)c12,103% (inactive),

Structure (SMILES),viability,min viability [%]
COc1ccc(-c2cc(C(=O)Nc3ccc(S(=O)(=O)Nc4onc(C)c4C)cc3)c3ccccc3n2)cc1OC,96% (inactive),
O=C1C(O)=C(O)C(=O)c2ccccc21,81.8% (inactive),
Cc1cccc2cc(C(c3nnnn3Cc3ccccc3)N3CCN(C)CC3)c(=O)[nH]c12 (stereo not given),102% (inactive),
O=C(C[n+]1cc(-c2ccc(Cl)cc2)n2c1CCC2)Nc1nc(-c2ccccc2)cs1,109% (inactive),
C#CCOCCOCCOCCNc1nc(N2CCN(C(=O)[C@H](CCCCN)n3cc([C@@H](N)CO)nn3)CC2)nc(N2CCN(C(=O)[C@H](Cc3cc4ccccc4[nH]3)n3cc([C@@H](N)Cc4ccc(O)cc4)nn3)CC2)n1,91.4% (inactive),
COc1ccc(-n2nnc3c(SCC(=O)N4CCCc5ccccc54)ncnc32)cc1,99.5% (inactive),
CC(C)(C)SCCNC(=O)c1ccccc1,97.1% (inactive),
Cc1cc(C)c2c(=O)[nH]c(SCC(=O)N3CCCCC3)nc2n1,87.6% (inactive),
CN(CC(=O)NCc1ccncc1)S(=O)(=O)c1ccccc1,95.6% (inactive),
O=C(Nc1ccc2c(c1)OCCO2)C(=S)NCc1ccccc1,81.3% (inactive),
CCN(CC)CCn1nc(C)nc1-c1ccccc1O,95.7% (inactive),
CCN(CC(=O)Nc1ccc(C(=O)OC)cc1)C1CCCCC1,97.9% [at 25 µM] (inactive),
CC(=O)NS(=O)(=O)c1ccc(Nc2ccc([N+](=O)[O-])c3nonc23)cc1,93.8% (inactive),
O=C(NC(CO)Cc1ccc([N+](=O)[O-])cc1)C(Cl)Cl (stereo not given),94% (inactive),
C#CCOCCOCCOCCNc1nc(N2CCN(C(=O)[C@H](Cc3cc4ccccc4[nH]3)n3cc([C@@H](N)CC(C)C)nn3)CC2)nc(N2CCN(C(=O)[C@H](Cc3cc4ccccc4[nH]3)n3cc([C@@H](N)CC(C)C)nn3)CC2)n1,91.9% (inactive),
COCCN1C(=O)C(=O)/C(=C(/O)c2cccc(OC)c2)C1c1ccncc1 (stereo not given),117% (inactive),
Cc1cccc(NC(=O)CSc2nc3c([nH]c4ccccc43)c(=O)n2C)c1,87.8% (inactive),
O=C(COc1ccc(Cl)cc1)Nc1cccc(-c2ccc3nncn3n2)c1,82.9% (inactive),
CO[C@H]1/C=C/O[C@@]2(C)Oc3c(C)c(O)c4c(O)c(c(C=NN5CCN(C)CC5)c(O)c4c3C2=O)NC(=O)/C(C)=C\C=C\[C@H](C)[C@H](O)[C@@H](C)[C@@H](O)[C@@H](C)[C@H](OC(C)=O)[C@@H]1C,81.3% (inactive),
